This is an account of results in PubChem BioAssay (NCI).

About 83,000 compounds went through this panel and 20% of them were active in at least one assay; those are over-represented in the sample as a whole.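 Compound tested at a single concentration for 48 hours in 96-well plates; a percent growth value below 10 was scored as active.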 A number with no mark means an inactive call. The source made the active and inactive calls.

Common to all, as to assay: NCI-60 one-dose screen, 48 h (100 = growth as untreated, 0 = no growth, -100 = all killed)
Holding throughout (details): 10 µM

In assay [1] the test system is HCT-15 colon.
Assay [2] concerns HT29 colon.
For assay [3], the system named is SNB-75 CNS.
The subject of assay [4] is SNB-19 CNS.
Assay [5] relates to U251 CNS.
In assay [6] the test system is PC-3 prostate.
For assay [7], the system named is SK-MEL-5 melanoma.
Assay [8] has as its system UACC-62 melanoma.
Assay [9] deals with SK-MEL-28 melanoma.
Assay [10] deals with SK-MEL-2 melanoma.
In assay [11] the test system is EKVX NSCLC.
Assay [12] has as its system SN12C renal.
In assay [13] the test system is UO-31 renal.
The subject of assay [14] is TK-10 renal.
Assay [15] has as its system ACHN renal.
Assay [16] deals with CAKI-1 renal.
Assay [17] has as its system A498 renal.
The subject of assay [18] is CCRF-CEM leukemia.
The test system of assay [19] is MOLT-4 leukemia.

Take `COc1cc(-c2nc3cc(Cl)c(Cl)cc3[nH]2)ccc1OCc1nnc(-c2ccc(Br)cc2)o1`: the growth is 3.31% (active) in assay [1]; 10% in [2]; -58.8% (active) in [3]; 41.5% in assay [4]; 1.03% (active) in assay [5]; -15.8% (active) in assay [6]. The growth in [7] is 3.12% (active); in [8], -42.1% (active); in assay [9], -25% (active); in assay [10], 0.585% (active); in assay [11], 14.3%; in assay [12] it was -39.2% (active). In addition, the growth was -91.1% (active) in [13]; -43.4% (active) in assay [14]; -100% (active) in assay [15]; -76.6% (active) in assay [16]; -86.5% (active) in assay [17]; 7.7% (active) in assay [18]. Besides, the growth in assay [19] is -7.63% (active).

On to `NS(=O)(=O)c1ccc(N=Nc2c(O)n(CC(=O)Nc3ccccc3Br)c3ccccc23)cc1`, for which the growth in assay [1] is 38.2%; in [2] it was 9.73% (active); in [3], 77%; in assay [4], 50.1%; in [5], 25.1%; in assay [6], 39.7%. Moreover, the growth in assay [7] was 14.7%; in [8], 31.2%; in assay [9], 24.9%; in assay [10], 1.95% (active); in assay [11], 49.1%; in assay [12], 47.6%. For the same compound, the growth in assay [13] is 14.4%; in assay [14], 63.3%; in [15] it was 13.9%; in [16], 23.7%; in assay [17], 94.1%; in assay [18], 57.2%. For the same compound, the growth in assay [19] is 41.4%.

As to `Nc1nnc(-c2c[nH]c3ccc(F)cc23)c(-c2c[nH]c3ncccc23)n1`, the growth in assay [1] was 69.3%; in [2], 59.5%; in assay [3], 29.1%; in assay [4], 33.9%; in [5] it was 37.6%; in assay [6], 67.5%. Moreover, the growth in [7] is 63.7%; in assay [8] it was 51.7%; in assay [9], 71.3%; in assay [10], 93.7%; in [11], 65.1%; in assay [12], 46.9%. In addition, the growth is 37.9% in assay [13]; 82.9% in [14]; 51.6% in [15]; 33.9% in assay [16]; 104% in assay [17]; 61.6% in assay [18]. Also, the growth in [19] was 48.8%.

`C=C1CCC2C3(C)COC(c4cccc(F)c4)OC3CCC2(C)C1CC(O)C1=CCOC1=O` (stereo not given): the growth in assay [1] was 8.31% (active); in assay [2] it was 34.7%; in [3] it was 74.2%; in assay [4] it was 95.4%; in assay [5] it was 70.2%; in assay [6] it was 45.1%. Besides, the growth in assay [7] was 60.1%; in assay [8] it was 64.6%; in [9], 64.1%; in [10] it was 75.9%; in [12] it was 44.3%; in assay [13] it was 57.1%. The growth was 113% in [14]; 68.6% in [15]; 74.7% in [16]; 125% in assay [17]; 23.2% in [18]; 41% in [19].

For `O=C(NO)c1ccc(Cn2ccc3c(Nc4ccccc4)ncnc32)cc1`, the growth in [1] is -55.5% (active); in assay [2] it was 8.25% (active); in assay [3] it was 44.3%; in assay [4], -30.4% (active); in assay [5] it was -38.9% (active); in [6], 15%. Further, the growth in assay [7] is -67.2% (active); in assay [8] it was -49.3% (active); in [10] it was 8.71% (active); in assay [11], 23.6%; in [12], 17.6%; in assay [13], 9.48% (active). Also, the growth in [14] was 2.65% (active); in [15], 1.86% (active); in assay [16] it was 10.7%; in assay [17] it was -14.2% (active); in [18], 18.2%; in [19] it was 7.84% (active).

In the case of `CC(=O)C1=C(C)NC(SCC(=O)Nc2ccc(S(=O)(=O)Nc3cc(C)on3)cc2)=NC1c1ccccc1` (stereo not given), the growth is 96.3% in assay [1]; 110% in assay [2]; 102% in assay [3]; 102% in [4]; 103% in assay [5]; 109% in assay [6]. In addition, the growth in [7] is 101%; in assay [8], 97.1%; in [9] it was 110%; in [10] it was 119%; in [11] it was 101%; in assay [12], 111%. For the same compound, the growth in assay [13] is 89.2%; in assay [14], 112%; in assay [15], 106%; in [16] it was 99.8%; in assay [17], 109%; in [18], 98%. The growth in assay [19] is 109%.

With `COc1cccc(COc2ccc(/C=C3\Oc4cc(O)ccc4C3=O)cc2)c1`, the growth in [1] is 42.1%; in [2], 81.1%; in [3], -22.5% (active); in assay [4], 36.1%; in [5], 50.7%; in [6], 67.8%. Moreover, the growth in assay [7] is 24.6%; in assay [8] it was 82.7%; in assay [9], 71.1%; in [10], 87%; in [11] it was 70.9%; in assay [12] it was 66.1%. For the same compound, the growth in [13] was -64.7% (active); in [14], 2.68% (active); in assay [15], -32.1% (active); in [16], -23% (active); in assay [17], 131%; in [18] it was 74.9%. Moreover, in assay [19], the growth was 52.1%.

Take `COc1ccc(-c2ccc(/C=N/NC(=O)c3[nH]c4ccc(Br)cc4c3-c3ccccc3)o2)cc1`: the growth in assay [1] was 26.4%; in assay [2] it was 55.1%; in assay [3], 33%; in assay [4] it was 57.6%; in assay [5], 26.2%; in [6], 55.1%. Also, the growth in assay [7] is 30.3%; in assay [8] it was 30.4%; in assay [9] it was 46.9%; in assay [10], 34.3%; in assay [11], 60.1%; in assay [12] it was 35%. The growth in assay [13] was 43.9%; in assay [14] it was 88.4%; in [15] it was 30.9%; in [16], 28.4%; in assay [17], 73.9%; in assay [18] it was 10.5%. For the same compound, in assay [19], the growth is 20.9%.
